The panel holds about 83,000 compounds, 20% with a hit somewhere; the sample as a whole holds those more often.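 Testing used 96-well plates and a 48-hour single-concentration exposure. Example: -40 means 40% of the starting cells died.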 Calls of active or inactive are those of the source. How the source made its calls: active means growth percent below 10; inactive means the rest.

This passage reports growth results from PubChem BioAssay (NCI).

The experiment deals with MDA-MB-468 breast. The experiment is described as follows: NCI-60 one-dose screen, 48 h (100 = growth as untreated, 0 = no growth, -100 = all killed). The settings on record: 10 µM unless noted.
Consider `O=C(CCC(=O)OC1CCCC1)OC1CCCC1`, for which the growth was 100% (inactive).
In the case of `C=C[C@@H]1C[C@@H]2Cc3c(C)cc(C)cc3N1O2` it was 97.9% (inactive); in that of `COc1ccc(-c2nc3ccc(C)cc3c3c2c(=O)n(C)c(=O)n3C)cc1OC`, 100% (inactive); in that of `COc1ccc(-c2nc3sc(C4CC4)nn3c2/C=C2/C(=O)Nc3ccc(OC)cc32)cc1`, 23.3% (inactive).
The value for `Clc1ccc2c(NCCNc3nc(N4CCOCC4)nc4ccccc34)ccnc2c1` was 25.1% (inactive); that for `COc1ccc2oc(=O)cc(C(c3ccc[nH]3)c3ccc[nH]3)c2c1` was 5.5% (active).
The value for `CCOC(=O)c1[nH]c2cc(Cl)ccc2c1[C@@H](C(=O)NC(C)(C)C)N(CC)C(=O)CCCCC#Cc1cccc2c1CN(C1CCC(=O)NC1=O)C2=O` (some centres undefined) was -14.3% (active).
Take `COc1ccc(-c2nc3ncccn3c2-c2nc3ccc(Br)cc3[nH]2)cc1`: the growth was 75.6% (inactive).
As to `O=[N+]([O-])c1ccc(Sc2cccc[n+]2[O-])c2nonc12`, the growth is 49.3% (inactive).
The value for `N=C(N)c1ccc(-c2ccc(-c3cc(Cl)cc(Cl)c3)s2)cc1` was -77.6% (active).
In the case of `O=C(CSc1nc2c(n1Nc1ccccc1)-c1ccccc1SC2)Nc1nc(-c2ccc(Cl)cc2)cs1` it was 59.1% (inactive); in that of `COC(=O)c1ccc2c(c1)n(Cc1ccc3ccccc3c1)c[n+]2Cc1ccc2ccccc2c1`, -19% (active); in that of `Clc1nc(N2CCC[N+]3(CC2)CC[N+]2(CCCNCC2)CC3)nc(N2CCC[N+]3(CC2)CC[N+]2(CCCNCC2)CC3)n1` (centres undefined), 65.8% (inactive).
In the case of `C=C1CC[C@@]2(C#N)[C@H]3[C@H](CC[C@@H]2C)[C@@H](C)C[C@@H](CC(C)(C)C#N)[C@H]13` it was 59.7% (inactive).
